This is a sample that favours compounds with a hit; in the whole collection about 7.1% have one here.
MCF10A rereplic – A quantitative high throughput screen for small molecules that induce DNA re-replication in MCF 10a normal breast cells. MCF 10A DNA re-replication, Hoechst nuclear intensity, 48 h. Potency, µM (highest dose often 46.1 µM), without a hit: at the highest dose activity, positive = re-replication, usual class: activators. actives 2.9% (n = 350,000). AID 624296, 2012; further: % of control where 0% means no effect; nearly all actives have a fitted effect of over 50% in size
SW480 rereplic – A quantitative high throughput screen for small molecules that induce DNA re-replication in SW480 colon adenocarcinoma cells. AID 624297, 2012. actives 1.8% (n = 340,000). SW480 DNA re-replication, Hoechst DNA content imaging, 48 h. Potency, µM (top dose mostly 46.1 µM), for inactives: at the top dose re-replication activation, usual class: activators; further: % of control where 0% means no effect; nearly all actives have a fitted effect of over 55% in size
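Image-based read-out: total Hoechst fluorescence of nuclei (405 nm excitation, 500-530 nm emission), with hits raising the fraction of high-intensity nuclei. SW480 colon cells incubated 48 hr with compounds at 37 C.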
ELG1 genotoxic – qHTS screen for small molecules that induce genotoxicity in human embryonic kidney (HEK293T) cells expressing luciferase-tagged ELG1. HEK293T ELG1-luciferase reporter, luminescence, 16 h. Potency, µM (series often up to 46 µM), for inactives: at the highest dose activity change, positive = activation, actives largely listed as activators. actives 1.3% (n = 330,000); further: % of control where 0% means no effect; nearly all actives have a fitted effect of over 60% in size
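Screening used a luciferase reporter fused to human ELG1 in HEK293T cells. Luminescence was read on a CCD plate imager after 16 hr exposure and 30 min ONE-Glo incubation.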
ELG1 DNA repair – qHTS screen for small molecules that inhibit ELG1-dependent DNA repair in human embryonic kidney (HEK293T) cells expressing luciferase-tagged ELG1; Potency, µM (series often up to 46.1 µM), inactives show at the top dose activity change, negative = inhibition, actives largely listed as inhibitors; AID 504467, 2011; HEK293T ELG1-luciferase reporter, luminescence, 16 h; DNA damage induced by 5-fluorouridine; actives 2.3% (n = 330,000); further: on the % scale 0 is the no-effect control and ±100 the full control effect; nearly all actives have a fitted effect of over 55% in size
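Step one: seed 2,000 cells per well. Step two: pin-transfer compound or DMSO alongside 5-fluorouridine. Step three: incubate 16 hr, 37 °C, 5% CO2. Step four: add ONE-Glo, wait 30 min, read luminescence.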
AT treatment – qHTS Assay for Identifying a Potential Treatment of Ataxia-Telangiectasia. F2112 A-T fibroblasts, KAP-1 phosphorylation AlphaLISA; neocarzinostatin DNA damage 30 min before lysis. Potency, µM (top dose mostly 57.5 µM), for inactives: at the top dose activation, most hits filed as activators. actives 0.19% (n = 320,000); further: % of control where 0% means no effect; nearly all actives have a fitted effect of over 45% in size
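ATM-like activity read as KAP-1 phosphorylation via AlphaLISA donor/acceptor antibody pairs after lysis and 6 hr at 25C. Cells were ATM-null patient fibroblasts (F2112, hTERT), dosed 60 min, then exposed to the DSB inducer NCS for 30 min.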
p53 reactivation – qHTS assay for re-activators of p53 using a Luc reporter; H1299 p53-A138V BP100-luciferase reporter, luminescence, 24 h; actives 0.063% (n = 320,000); Potency, µM (top dose mostly 92.2 µM), for inactives: at the highest dose activity change, positive = activation, hits mostly activators; further: % of control where 0% means no effect; nearly all actives have a fitted effect of over 45% in size
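H1299 (p53-null), stable ts p53-A138V + BP100-Luc; 1000 cells/well, Opti-MEM/10% FBS; cpd 4 pt, 1:5; 24 h, 37 deg C, 5% CO2; detection reagent 10 min RT; luminescence.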
Active calls of the source: *; ? = inconclusive; . = not tested or not shown; [ ] = another dose, or the depositor's remark. The call rests on the fitted dose curve; in most records, active means well fitted curve in the direction sought with a large enough effect; inconclusive means small, poorly fitted or top-dose-only effect, or another doubt; inactive means no such curve, though single readings can be large; an effect the other way counts as inactive or inconclusive. Potency means the concentration at half of the fitted maximal effect.

SMILES	MCF10A rereplic	SW480 rereplic	ELG1 genotoxic	ELG1 DNA repair	AT treatment	p53 reactivation
O=C(NCc1ccco1)c1c(F)c(F)c(F)c(C(=O)NCc2ccco2)c1F	?	-6%	-3%	-1%	-7%[11.5 µM]	-1%
Cc1nn(CC(=O)NCc2ccc(Cl)cc2)c(C)c1[N+](=O)[O-]	1%	?	-1%	2%	.	-8%
COc1ccc(C2CC(=O)c3cnn(-c4nc(C)cc(C)n4)c3C2)cc1 (stereo unspecified)	0.82µM*	?	-14%	?	5%	-1%
COc1ccc(NS(=O)(=O)c2ccc3nc(COc4cccc5ccccc45)[nH]c3c2)cc1	16%	?	-10%	23µM*	3%	11%
O=C(CSc1ccc2ccccc2c1)N1CCN(c2ccc(O)cc2)CC1	-4%	?	6%	?	25µM*	3%
CCOC(=O)[C@H]1[C@H]2COc3ccc(Br)cc3[C@@H]2N2C(=O)c3cc(F)c(F)cc3NC(=O)[C@@]12C	25%	10%	-1%	-19%	15%	-17%
O=C(c1ccccc1)c1nn(-c2ccccc2)c2nnc(Cc3ccccc3)c(=O)n12	23µM*	18µM*	0%	?	-2%	-5%
O=C(c1cc(-c2cccc(Cl)c2)on1)N1CCN(c2ccccc2)CC1	17%	22%	5%	15%	3%	0%
O=C1Cc2ccccc2Sc2cc(OCCCN3CCCCC3)ccc21	?	23µM*	-4%	-2%	4%	-7%
C[C@@]12C(=O)Nc3ccccc3C(=O)N1[C@H]1c3cc(Br)ccc3OC[C@@H]1[C@@H]2c1ccccc1	3.3µM*	?	-6%	?	15%	-16%
Cc1cc(C)nc(N/N=C/C2=C(N3CCOCC3)C(=C/c3ccccc3)/CC2)n1	8.2µM*	16µM*	-15%	16µM*	.	1%
CCOC(=O)Cc1csc(SCC(=O)c2c(N)n(CC(C)C)c(=O)n(C)c2=O)n1	?	1%	-6%	5.2µM*	0%	-1%
CCOCc1nnc(NC(=O)CS(=O)(=O)c2ccc(C)cc2)s1	-23%	7%	0%	10%	2%	1%
CCC(C)[C@H](NC(=O)c1cc2cc(Cl)ccc2n1C)C(=O)N1CCC[C@H]1C(=O)O (stereo partly specified)	10%	-19%	4%	4%	-1%	.
CC(=O)NCc1ccc(-c2csc(NC(=O)CCc3nc4ccccc4c(=O)[nH]3)n2)s1	7%	-2%	-4%	21µM*	9%	-3%
O=C(COC(=O)Cc1cccc(F)c1)NCCc1ccccc1	-2%	2%	4%	29%	-4%	-1%
C=CCN(CC=C)C(=S)NC(=O)Cc1cccc2ccccc12	0%	0%	-4%	0%	-2%	0%
CC1(C)O[C@@H]2C[C@H]3[C@@H]4CCC5=CC(=O)C=C[C@]5(C)[C@H]4C(O)C[C@]3(C)[C@]2(C(=O)CO)O1 (stereo partly specified)	-5%	0%	.	.	.	.
COc1ccc(/C=N/Nc2cc(C)nc3ccc(OC)cc23)c(OC)c1	?	23µM*	18%	?	-4%	-167%
CCOc1ccccc1N1CCN(c2nc3ccccc3nc2C(C#N)C(=O)OC(C)C)CC1 (stereo unspecified)	-3%	-16%	6%	-1%	-3%	12%
COc1cc(C=C(c2nc3ccccc3s2)c2nc3ccccc3s2)ccc1O	21µM*	?	1%	?	0%	7%
COc1ccc(S(=O)(=O)N2CCCCC2)cc1NS(=O)(=O)c1ccccc1F	-45%	-1%	0%	-1%	0%	1%
OCC1(Cc2ccc(F)cc2)CCCN(CCCC(F)(F)F)C1 (stereo unspecified)	5%	?	-2%	3%	1%	7%
O=C(c1ccco1)N1CCN(C(=O)N2CCOCC2)CC1	?	0.16µM*	1%	23%	2%	-1%
CCOc1nc(NCCC2=CCCCC2)nc(N2CCOCC2)n1	21µM*	23µM*	0%	-6%	8%	-5%
SMILES	MCF10A rereplic	SW480 rereplic	ELG1 genotoxic	ELG1 DNA repair	AT treatment	p53 reactivation
O=S(=O)(c1ccc(NC(=S)N2CCN(c3ccc(O)cc3)CC2)cc1)N1CCOCC1	?	-5%	-6%	8.2µM*	-2%	-3%
C=C1C(=O)C23C(O)C1CCC2C12CCCC(C)(COC(C)=O)C1C(O)C3(O)OC2 (stereo unspecified)	0.73µM*	?	.	.	.	.
Cc1cccc(NC(=O)C2CCN(S(=O)(=O)c3c(C)noc3/C=C/c3ccco3)CC2)n1	?	-2%	-6%	13µM*	-6%	-2%
COc1cccc(NC(=O)CCC2CCN(Cc3nccs3)CC2)c1	1%	-4%	-2%	-3%	2%	-9%
O=C(Nc1ccncc1)c1ccc(-c2ccccc2)cc1	?	?	-16%	1.8µM*	-2%	-3%
CCOC(=O)N1CCN(C(=O)c2ccc3c(c2)N(Cc2cc(C)ccc2C)C(=O)c2ccccc2S3=O)CC1 (stereo unspecified)	2%	-1%	-3%	13%	-1%	-5%
Cc1ccc(NC(=O)c2cc3ccccc3oc2=O)cc1S(=O)(=O)N(C)C	-6%	19%	10%	?	-2%	-5%
COc1cc(/C=N/Nc2nc(-c3ccc(S(=O)(=O)N(C)C)cc3)cs2)ccc1O	?	-3%	-25%	12µM*	0%	6%
c1ccn2cc(CSc3nnc4ccccn34)nc2c1	-3%	-8%	10µM*	?	15%	?
Oc1ccccc1/C=N/Nc1ncc(Br)cn1	-22%	?	16µM*	?	4%	?
CN(C)C=NC(=O)c1[nH]c2ccc(Cl)cc2c1-c1ccccc1	?	?	-10%	-17%	?	-2%
COc1cccc(-n2c(SCC(=O)NCCC3=CCCCC3)nc3n[nH]c(C)c3c2=N)c1	?	12%	-9%	16µM*	-2%	-2%
O=c1cc(-c2ccccc2)[nH]c2ccc(F)cc12	2.1µM*	1.6µM*	?	?	-6%	30%
C/C(=N\NC(=O)CN1CCCCC1)c1ccccc1O	15%	6.5µM*	14%	?	-3%	25%
Brc1cc(Br)c2ncnc(N3CCCCC3)c2c1	5.8µM*	?	-23%	?	6%	4%

Source: PubChem BioAssay
